Source: PubChem BioAssay (Buhrlage Lab, Dana-Farber Cancer Institute and Novartis Institutes for BioMedical Research (Cambridge, Mass))
USP28 inh: human USP28 deubiquitinase inhibition; inhibition, % at 25 µM; AID 1645857; 3% of 47,000 active; purified USP28, Ub-rhodamine cleavage fluorescence, 30 min
USP17 inh: human USP17-like deubiquitinase inhibition. AID 1645855. purified USP17, Ub-rhodamine cleavage fluorescence, 3 h. A8MUK1. 6.5% of 47,000 active. inhibition, % at 50 µM
Target sequence (A8MUK1 whole entry, looked up): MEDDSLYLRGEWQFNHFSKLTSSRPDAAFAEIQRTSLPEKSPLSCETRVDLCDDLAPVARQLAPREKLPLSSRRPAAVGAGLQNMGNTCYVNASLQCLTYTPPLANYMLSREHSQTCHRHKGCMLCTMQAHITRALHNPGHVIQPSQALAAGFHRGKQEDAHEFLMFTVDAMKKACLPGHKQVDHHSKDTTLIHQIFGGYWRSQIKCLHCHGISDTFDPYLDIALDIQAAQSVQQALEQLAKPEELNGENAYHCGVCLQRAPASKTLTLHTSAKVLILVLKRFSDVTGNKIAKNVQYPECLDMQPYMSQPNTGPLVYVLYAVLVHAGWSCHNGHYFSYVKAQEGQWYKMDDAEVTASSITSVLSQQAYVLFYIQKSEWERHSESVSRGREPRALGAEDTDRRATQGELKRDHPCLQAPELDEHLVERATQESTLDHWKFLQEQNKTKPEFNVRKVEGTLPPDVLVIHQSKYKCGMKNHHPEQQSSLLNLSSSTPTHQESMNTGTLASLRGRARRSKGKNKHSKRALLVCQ
USP30 inh: inhibitors of human USP30 deubiquitinase; Q70CQ3; purified USP30, Ub-rhodamine cleavage fluorescence; inhibition, % at 25 µM; 5.3% of 47,000 active; AID 1645860
A number is an active result; . = inactive; / = not tested or not shown. Hits are enriched below; roughly 11% of the tested compounds scored in any of these assays. No stated cut-off is given here; in the data, active means inhibition above about 30%; inactive means the rest.

SMILES	USP28 inh	USP17 inh	USP30 inh
O=C1CCCc2cc(S(=O)(=O)Nc3ccc4c(c3)OCCO4)ccc2N1	.	.	.
CC(=O)N1C[C@H](c2ccccc2)[C@H]2CN(C(=O)c3ccc(=O)[nH]c3)CC[C@H]21	.	.	30
CCn1c(=O)n(CC(=O)c2ccccc2)c2c(C(N)=O)nc(-c3ccc(C)o3)nc21	.	34	.
CC(C)C(=O)N1CCC(c2nnc(C(=O)Nc3ccccc3)s2)CC1	.	.	.
CC(C)(C)c1ccc(C(=O)Nc2cc(=O)[nH]c3ncnn23)cc1	.	.	.
O=C(CCc1nnc2n(Cc3ccccc3)c(=O)c3ccccc3n12)NCCN1CCCC1	.	.	.
COc1ccccc1C(=O)Nc1ccc(-c2nc3ccccc3o2)c(O)c1	.	.	.
Cc1cc(C)nc(N2CCC(N(Cc3ccco3)S(=O)(=O)c3cccc4cccnc34)CC2)n1	.	.	.
COc1ccc(C)cc1NC(=O)Cn1c(C)cc(C)c1-c1nc(C(C)C)no1	.	.	31
CC(C)(C)c1ccc(NC(=O)N2CCCN(Cc3ccc(F)cc3)CC2)cc1	.	.	.
COc1ccc(-c2cc(C(F)(F)F)n3ncc(C(=O)N4CCOCC4)c3n2)cc1	.	.	.
O=C(CSc1ncnc2c1oc1ccccc12)Nc1cc(Cl)ccc1Cl	.	.	.
Cc1nn(-c2ccc3nncn3n2)c2c1C(c1ccc(C(C)C)cc1)CC(=O)N2 (centres undefined)	.	.	45
CSc1cccc(NC(=O)c2cnn(-c3ccccn3)c2C(C)C)c1	.	.	.
COc1cccc(CNC(=O)CCC(=O)Nc2ccc3nc(N4CCCCC4)cc(C)c3c2)c1	.	.	.
Cc1ccc(NC(=O)CC2C(=O)N(Cc3cccnc3)c3nc4ccccc4n32)c(C)c1 (centres undefined)	.	39	.
O=C1CCCN1Cc1ncn2c1CN(C(=O)c1ccc(F)cc1)CCC2	.	.	.
COc1cccc(NC(=O)CCC(=O)N2CCSc3ccccc32)c1	35	.	.
Cc1cccc(C(=O)NC(NC(=O)c2cccc(C)c2)c2ccccc2F)c1	.	/	43.0
COc1ccc(C(=O)N2CCN(Cc3nc(N)c4ccccc4n3)CC2)cc1	.	.	.
CCc1noc2ncnc(NC3CCCCCC3)c12	.	.	.
Cc1ccc(NC(=O)C2C3C=CC4(O3)C2C(=O)N(C2CCCCC2)C4C(=O)NC2CCCCC2)cc1Cl (centres undefined)	.	.	.
CC(C)c1nc2sc3c(SCC(=O)c4ccc(Cl)cc4)ncnc3c2c2c1COC(C)(C)C2	.	.	.
COc1ccc(Cl)cc1NC(=O)CSc1nnc(-c2ccoc2C)o1	.	.	.
O=S(=O)(c1cccc(F)c1)N1CCN(c2nnnn2-c2ccccc2)CC1	.	30	.
SMILES	USP28 inh	USP17 inh	USP30 inh
O=C(COc1ccc(Cl)cc1Cl)Nc1ccc2[nH]c(=O)[nH]c2c1	47	35	66
Cc1ccc(Cn2c(CO)cnc2SCC(=O)Nc2ccc3c(c2)OCCO3)cc1	.	.	.
Cc1cccc(-n2ncc(C(=O)N3CCc4ccccc43)c2-n2cccc2)c1	.	.	42
COCCCNC(=O)c1ccc(-c2ccc(N3CCCCC3)nc2)cc1	.	.	.
COc1ccccc1CNC(=O)CCc1nnc2ccc(N3CCCCC3)nn12	.	.	.
O=C(CN1CCN(C(=O)C2COc3ccccc3O2)CC1)Nc1ccc2c(c1)OCCO2 (centres undefined)	.	.	.
CC(=O)O[C@H]1CC(C)=C2C(=O)C=C(C)[C@@H]2[C@H]2OC(=O)[C@@H](C)[C@@H]21	.	.	.
O=C(COc1ccccc1C(=O)Nc1ccccc1)Nc1ccc2[nH]c(=O)[nH]c2c1	.	38	.
CC1[C@@H]2[C@@H](C(=O)N3CCOCC3)C[C@H](CN1Cc1ccc(O)cc1)N2C (some centres undefined)	.	.	.
Cc1ccc(C)c2[nH]c(=O)c(CN(CC3CCCO3)S(=O)(=O)c3ccccc3Cl)cc12 (centres undefined)	.	.	33
Cc1nn(-c2cc(N3CCOCC3)ncn2)c(C)c1CCC(=O)Nc1ccc(Cl)cc1	.	.	.
CC(=O)C1=C(C)Nc2nc3ccccc3n2C1c1ccco1 (centres undefined)	.	.	.
O=C(c1cnccn1)N1CCCC(c2nccnc2-c2ccccc2F)C1 (centres undefined)	.	.	.
O=C(OCC(=O)N1CCCCCC1)c1ccc2[nH]c3c(c2c1)CCCC3	.	.	.
O=C(Nc1ccc2c(c1)OCO2)c1ccc2ccccc2n1	.	.	.
COc1cccc(C2c3[nH]c4ccccc4c3C[C@@H]3C(=O)N(CC(O)c4ccccc4)CC(=O)N23)c1 (some centres undefined)	40	45	.
Cc1ccc(C2c3c(oc4ccccc4c3=O)C(=O)N2c2nc3ccc(C(C)C)cc3s2)o1 (centres undefined)	.	.	.
CCc1ccc(NC(=O)Cn2c(=O)n(Cc3ccccc3)c(=O)c3nn(CC)cc32)cc1	.	73	78
Cc1ccn2c(=O)c(NC(=O)COc3ccc(Cl)cc3)c(C)nc2c1	.	.	.
Cc1nc2sc3c(SCC(=O)Nc4cccc5ccccc45)ncnc3c2c2c1COC(C)(C)C2	.	.	.
CCC/C=C/C=C/[C@@H]1C[C@@H](O)[C@@H](O)C(=O)[C@H]1CO	.	.	.
COc1ccc(CC(=O)N2CCC(c3nc(C)ncc3-c3cc(C)no3)CC2)cc1	.	.	.
O=C(CCc1nnc2n(Cc3ccccc3)c(=O)c3ccccc3n12)NCc1ccc2c(c1)OCO2	.	39.2	.
CN1CCc2nc(NC(=O)COc3ccc(C#N)cc3)sc2C1	33	83	59
O=C(Nc1ccccc1)c1ccc(-c2ccnc(N3CCCC3)n2)cc1	.	.	.
SMILES	USP28 inh	USP17 inh	USP30 inh
O=C1NCc2c1c1c3ccccc3[nH]c1c1[nH]c3ccccc3c21	.	51	37
COc1cccc(C(=O)Nc2ccc(N3CCCC3=O)c(C)c2)c1OC	.	.	.
Cc1ccc(-c2nc(N3CCCC(O)C3)ncc2-c2cnccn2)s1 (centres undefined)	.	73	.
Nc1c(-c2nc(-c3ccccc3Cl)no2)nnn1-c1ccc(Cl)cc1	.	43	40
C[C@@H]1C[C@@H]2O[C@@H]2/C=C/[C@@H](O)CC(=O)O1	.	.	.
COc1ccc(NC(=O)CSc2nc(-c3ccc4c(c3)OCO4)ccc2C#N)cc1OC	.	33	.
CCOc1ccc(C(=O)N2CCC(c3nc(C)ncc3-c3cc(C)no3)CC2)o1	.	.	36
Cc1ccc2c(CNCCc3ccccc3C)c(C(=O)O)n(Cc3ccccc3C)c2c1	.	.	.
COc1ccc(NC(=O)C2CN(S(C)(=O)=O)c3cc(C)ccc3O2)cc1Cl (centres undefined)	.	.	.
CC(Nc1ccccc1)c1nc2scc(-c3ccccc3)c2c(=O)[nH]1 (centres undefined)	.	.	.
Cc1ccc(NC(=O)C(=O)c2cn(CC(=O)N3CCOCC3)c3ccccc23)cc1F	.	.	.
CC(=O)N1Cc2ccccc2CC2(CCN(CC3CCOCC3)CC2)C1	.	.	.
COc1ccc(CCNC(=O)c2cnn(-c3ccc(F)cc3)c2C2CCNCC2)c(OC)c1	.	.	.
COc1cccc(NC(=O)C2CC(=O)Nc3nc(SCc4ccccc4)nn32)c1 (centres undefined)	.	.	.
COCCOc1cccc(CN2CCCC(c3nnc4n3CCNCC4)C2)c1 (centres undefined)	.	.	.
CN(c1ccccc1)S(=O)(=O)c1cccc(C(=O)N2CCCCCC2)c1	/	.	/
